Data published in article PMC5540273 (PLoS ONE, 2017).

What was measured:
Details in all cases: concentration: 1 μM, replicates: in singlicate; n = 1
FGFR4 = system: FGFR4
FGR = system: FGR
FLT1 = system: FLT1
FLT3-autoinhibited = system: FLT3-autoinhibited
FLT3 = system: FLT3
FLT4 = system: FLT4
FRK = system: FRK
FYN = system: FYN
GAK = system: GAK
GCN2(Kin.Dom.2,S808G) = system: T1, GCN2(Kin.Dom.2,S808G)
T1 construct: gene EIF2AK4

GRK1 = system: GRK1
GRK2 = system: T2, GRK2
T2 construct: gene ADRBK1

GRK3 = system: T3, GRK3
T3 construct: gene ADRBK2

GRK4 = system: GRK4
GRK7 = system: GRK7
GSK3A = system: GSK3A
GSK3B = system: GSK3B
HASPIN = system: T4, HASPIN
T4 construct: gene GSG2

HCK = system: HCK
HIPK1 = system: HIPK1
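Also: KINOMEscan kinase panel screen.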

SMILES	%Inh (FGFR4)	%Inh (FGR)	%Inh (FLT1)	%Inh (FLT3-autoinhibited)	%Inh (FLT3)	%Inh (FLT4)	%Inh (FRK)	%Inh (FYN)	%Inh (GAK)	%Inh (GCN2(Kin.Dom.2,S808G))	%Inh (GRK1)	%Inh (GRK2)	%Inh (GRK3)	%Inh (GRK4)	%Inh (GRK7)	%Inh (GSK3A)	%Inh (GSK3B)	%Inh (HASPIN)	%Inh (HCK)	%Inh (HIPK1)
CCCc1ccc(S(=O)(=O)NC2CCN(c3ccnc(Nc4ccc(OC)cc4)n3)C2)cc1 (stereo not drawn) [GSK1379737]	8%	12%	3%	0%	26%	9%	0%	7%	0%	33%	0%	0%	67%	0%	0%	7%	8%	14%	0%	0%
Cl.Cn1ccc(-c2cccc(Nc3ccnc4cc(-c5nccs5)ccc34)c2)n1 [GW525701]	0%	53%	0%	0%	0%	7%	0%	3%	19%	0%	1%	0%	64%	0%	0%	0%	12%	8%	0%	0%
FC(F)(F)c1cc(Nc2nccc(-c3c(-c4ccc(Cl)cc4)nn4ncccc34)n2)ccc1Cl [GW829351]	0%	0%	0%	0%	0%	0%	0%	0%	0%	0%	0%	0%	0%	10%	0%	26%	0%	0%	0%	3%
CCc1nc(-c2cccc(N(C)S(=O)(=O)c3ccccc3)c2)c(-c2ccnc(Nc3ccc(N4CCN(C(C)=O)CC4)nc3)n2)s1 [GSK1645895]	0%	73%	24%	18%	0%	14%	0%	40%	85%	4%	0%	0%	0%	0%	0%	11%	20%	0%	0%	1%
Nc1nc(-c2ccc3c(N)n[nH]c3c2)cc(N2CCCCC2)n1 [GSK2228768]	0%	12%	24%	0%	0%	1%	0%	18%	0%	0%	0%	0%	30%	0%	0%	0%	0%	0%	0%	0%
CN1CCC(n2cnc(-c3ccc(F)cc3)c2-c2ccnc(NC3CCNCC3)n2)CC1 [SB-229482]	0%	0%	0%	0%	27%	0%	0%	1%	0%	0%	11%	33%	1%	26%	29%	0%	17%	16%	3%	32%
CS(=O)(=O)CCNCc1ccc(-c2ccc3ncnc(Nc4ccc(OCc5ccccc5)c(Cl)c4)c3c2)o1.Cl [GW574783]	0%	9%	26%	0%	11%	0%	0%	14%	0%	16%	2%	1%	20%	0%	0%	8%	1%	30%	18%	0%
Fc1ccc(Nc2nccc(-c3c(-c4ccc(Cl)cc4)nn4ncccc34)n2)cc1F [GW829058]	5%	12%	8%	14%	40%	1%	32%	7%	14%	3%	22%	11%	18%	21%	35%	0%	31%	37%	15%	33%
Cc1ccc(C)c(NC(=O)NCCNc2ccnc(Nc3ccc(F)cc3)n2)c1 [GSK1379878]	0%	4%	24%	0%	0%	0%	0%	0%	0%	0%	0%	0%	17%	0%	0%	3%	0%	4%	0%	0%
